The source made the active and inactive calls. Unless noted, how the calls were made is not given here.
What was measured:
[1] = test system: Wnt5a (protein binding on small-molecule microarray); experiment: Wnt5a binders on small-molecule microarray, primary screen, biophysical, 635/667 nm fluorescence (AID 1142); settings: 635 nm fluorescence, higher = more signal;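 further: fluorescence read at 667 nm with signal to noise per printed feature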
[2] = cell viability in Huh7 cells, primary screen, cytotoxicity control for HCV replication inhibitor project, CellTiter-Glo luminescence, basal, 48 h (AID 1143); settings: Huh7 HCV replicon, higher = more signal, called active from +8 up or from −8 down;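 further: Huh7 hepatoma cells carrying a hepatitis C replication reporter with no stimulus; test concentration not given here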
[3] = P. aeruginosa biofilm formation inhibitors, primary screen, PAO1 strain, BacTiter-Glo luminescence, LB-PBS (AID 1144); settings: 12 h, higher = more signal
[4] = CREB reporter modulators without forskolin, primary screen, cell-based, PC12, CRE-LacZ reporter, unstimulated (AID 1145); settings: no forskolin, luminescence, 4.5 h, higher = more signal, called active from +8 up or from −8 down
[5] = CREB reporter modulators under forskolin, primary screen, cell-based, PC12, CRE-LacZ reporter, forskolin-stimulated (AID 1146); settings: luminescence, 4.5 h, higher = more signal, called active from +8 up or from −8 down;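 further: PC12 cells with 6xCRE LacZ reporter stimulated by forskolin 10 µM; beta-galactosidase reporter signal reflecting CREB driven transcription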
[6] = molecular target: Streptavidin (Streptomyces avidinii) (UniProt P22629); experiment: streptavidin binders on small-molecule microarray, primary screen, artefact control for SMM compound annotation, biophysical, 635/667 nm fluorescence (AID 1147); settings: streptavidin binding, higher = more signal;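 further: signal reflects streptavidin binding to arrayed compounds as a control protein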
[7] = small-molecule binders of probe aInhba, primary screen, biochemical, small-molecule microarray, 635/667 nm fluorescence (AID 1148); settings: higher = more signal;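 further: score merges 667nm spot fluorescence with signal-to-noise for antibody binding to printed compounds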
Torsin-1A (Homo sapiens) [8] = molecular target: Torsin-1A (Homo sapiens) (UniProt O14656); experiment: torsin A binders from cell lysate, primary screen, small-molecule microarray, wild-type, 635/667 nm (AID 1149); settings: COS7 hTOR1A-WT lysate, 635 nm fluorescence, higher = more signal
Torsin-1A (Homo sapiens) [9] = molecular target: Torsin-1A (Homo sapiens) (UniProt O14656); experiment: small-molecule binders of mutant TOR1A in lysate, primary screen, cell lysate, small-molecule microarray, COS7 lysate, 635/667 nm fluorescence (AID 1150); settings: COS7 hTOR1A mutant lysate, 635 nm fluorescence, higher = more signal;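 further: score pools 667 nm emission and signal to noise measuring lysate protein binding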
[10] = test system: Sonic hedgehog protein (Shh); experiment: small-molecule binders of Shh protein, primary screen, biochemical, small-molecule microarray, 635/667 nm fluorescence (AID 1151); settings: small-molecule microarray binding, 635 nm fluorescence; higher = more signal;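 further: Shh protein binding to compounds spotted on small-molecule microarray slides; score combines spot fluorescence intensity with signal-to-noise across triplicate slides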

Streptavidin (Streptomyces avidinii), sequence (P22629 whole entry, looked up): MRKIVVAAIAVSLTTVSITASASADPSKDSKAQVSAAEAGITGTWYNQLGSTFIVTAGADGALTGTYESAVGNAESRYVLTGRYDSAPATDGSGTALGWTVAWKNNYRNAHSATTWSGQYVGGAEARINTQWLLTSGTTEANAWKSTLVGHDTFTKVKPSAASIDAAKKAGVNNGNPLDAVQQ
Torsin-1A (Homo sapiens), sequence (O14656 whole entry, looked up): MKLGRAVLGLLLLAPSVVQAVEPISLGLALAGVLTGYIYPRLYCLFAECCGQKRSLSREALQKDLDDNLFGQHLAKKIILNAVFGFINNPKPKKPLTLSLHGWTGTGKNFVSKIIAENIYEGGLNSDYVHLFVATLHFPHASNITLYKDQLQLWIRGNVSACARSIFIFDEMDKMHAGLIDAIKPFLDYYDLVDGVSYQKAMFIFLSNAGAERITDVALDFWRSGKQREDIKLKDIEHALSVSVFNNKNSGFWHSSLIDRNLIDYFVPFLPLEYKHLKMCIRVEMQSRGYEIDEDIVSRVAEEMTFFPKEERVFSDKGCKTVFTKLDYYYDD

Compound | composite z-score [1] | z-score [2] | z-score [3] | z-score [4] | z-score [5] | composite z-score [6] | composite z-score [7] | composite z-score (Torsin-1A (Homo sapiens) [8]) | composite z-score (Torsin-1A (Homo sapiens) [9]) | composite z-score [10]
CO[C@@H]1COC(=O)[C@@H]2CCCN2C(=O)[C@@H](C)COC(=O)CCC[C@H]1C | -0.0105 | -0.848 (inactive) | -0.506 (inactive) | 0.355 (inactive) | -0.269 (inactive) | 1.21 | -0.153 | 1.21 | 0.241 | 1.18
CCOC(=O)[C@H](Cc1ccccc1)NC(=O)CCC1CC(OC(=O)NCc2ccc3c(c2)OCO3)CC2(CCCC(COC(=O)NCCc3ccc(Cl)cc3)O2)O1 (stereo not given in full) | 0.0468 | -1.42 (inactive) | -1.89 (inactive) | -0.0696 (inactive) | -0.71 (inactive) | 1.14 | -0.0221 | 0.147 | 0.214 | 1.11
CC(=O)OC[C@H]1O[C@H](CC=NOC(C)CN2CCCc3nc(C)c(C)cc32)C=C[C@@H]1OC(C)=O (stereo not given in full) | 0.417 | 0.169 (inactive) | 0.649 (inactive) | -0.961 (inactive) | 0.0009 (inactive) | -0.0656 | -0.0221 | 1.19 | -0.0919 | 1.1
CO[C@H]1COC(=O)CC=C[C@H](C)[C@H](OC)COC(=O)[C@@H](C)NC(=O)CC=C[C@@H]1C | -0.0492 | -0.379 (inactive) | -0.727 (inactive) | 0.276 (inactive) | 0.314 (inactive) | -0.201 | -0.179 | 2.9 | 1.82 | 2.06
O=C1[C@H]2[C@H]3[C@H](O)[C@H](O)CC(=NOCc4ccccc4)[C@H]3CC[C@H]2C(=O)N1C1CCCCC1 | -0.0056 | -1.79 (inactive) | 0.415 (inactive) | 0.52 (inactive) | -0.262 (inactive) | 0.457 | -0.0917 | 0.161 | 1.03 | 0.449
CCN1C(=O)[C@H]2[C@H]3[C@H](O)[C@H](O)CC(=NOCC[C@@H]4C=C[C@H](OC(C)=O)[C@@H](COC(C)=O)O4)[C@@H]3CC[C@H]2C1=O | 0.0885 | -0.0735 (inactive) | 0.857 (inactive) | 0.0757 (inactive) | 0.313 (inactive) | -0.0034 | -0.109 | 0.014 | 0.296 | 0.55
COC(=O)[C@H](C)NC(=O)CC=C[C@@H](C)[C@@H]1C=C[C@H](O)[C@@H](CO)O1 | 0.355 | 0.301 (inactive) | 1 (inactive) | -0.434 (inactive) | 0.222 (inactive) | 0.116 | -0.0918 | 0.945 | 0.394 | 1.39
COc1ccc(COC(=O)NN=C2C[C@@H](O)[C@@H](O)[C@@H]3[C@@H]4C(=O)N(C(C)(C)C)C(=O)[C@@H]4CC[C@@H]23)cc1 | 0.211 | 0.22 (inactive) | 0.224 (inactive) | 0.973 (inactive) | 0.384 (inactive) | 0.244 | 0.0086 | 0.385 | 1.47 | 0.612
COc1cccc([C@H]2Oc3ccc(OC)cc3C(=NOCC[C@@H]3C=C[C@H](OC(C)=O)[C@@H](COC(C)=O)O3)[C@@H]2O)c1 | 0.0377 | -0.0868 (inactive) | 1.43 (inactive) | 5.08 (inactive) | 0.497 (inactive) | -0.112 | -0.154 | 0.186 | 0.273 | 0.509
COC(=O)C(C(=O)OC)C1CCCC(=O)C1 (stereo not given) | -0.155 | -0.509 (inactive) | -0.619 (inactive) | -0.886 (inactive) | -0.0388 (inactive) | 0.402 | -0.274 | 0.622 | 1.42 | 0.769
CCC1=NOC(CCC2CC(OC(=O)NCc3cccc4c3OCO4)CC3(CCCC(COC(=O)NCCc4ccc(Cl)cc4)O3)O2)C1 (stereo not given) | -0.165 | -0.379 (inactive) | 0.612 (inactive) | -0.0755 (inactive) | -0.51 (inactive) | -0.136 | -0.0963 | 0.217 | 0.672 | 0.358
CCN1C(=O)[C@H]2[C@H]3[C@H](O)[C@H](O)CC(=NO[C@@H]4O[C@H](CO)[C@@H](O)[C@H](O)[C@H]4O)[C@H]3CC[C@H]2C1=O | 0.534 | -1.31 (inactive) | 0.427 (inactive) | 0.246 (inactive) | 0.322 (inactive) | 0.473 | -0.0873 | 0.261 | 0.577 | 0.47
COC(=O)[C@H](C)NC(=O)CCC1CC(OC(=O)NCc2cccc3ccccc23)CC2(CCCC(COC(=O)NCc3ccccc3)O2)O1 (stereo not given in full) | 0.276 | -1.12 (inactive) | -1.33 (inactive) | -0.437 (inactive) | 0.0493 (inactive) | 0.777 | 0.0901 | 0.283 | 0.542 | 1.07
C[C@@H]1CC[C@H]2C(=O)N3[C@@H](CC[C@@H](C)[C@@H]3c3ccc(Br)cc3)C(=O)N2[C@H]1c1ccc(Br)cc1 | 0.113 | -1.1 (inactive) | 1.21 (inactive) | 0.198 (inactive) | 0.929 (inactive) | 0.146 | -0.0719 | 1.05 | 0.626 | 0.233
CCN1C(=O)[C@H]2[C@H]3[C@H](O)[C@H](O)CC(=NNC(=O)OCc4ccccc4)[C@@H]3CC[C@H]2C1=O | 0.0743 | 0.235 (inactive) | 0.511 (inactive) | -0.746 (inactive) | -0.506 (inactive) | 0.131 | -0.0986 | -0.425 | 0.151 | 0.475
CC(CCC(=O)OC[C@H]1O[C@H](C#Cc2ccccc2)C=C[C@@H]1Oc1ccc(C)cc1)=NOC[C@@H](C)[C@H](OCc1ccccc1)C(C)C | -0.174 | -0.276 (inactive) | -0.193 (inactive) | -0.399 (inactive) | 0.778 (inactive) | -0.783 | -0.128 | -0.705 | -0.28 | 0.0623
CC(C)CON=C1[C@H]2CCn3c(=O)n(C)c(=O)n3[C@H]2[C@H](O)[C@@H]2O[C@H]12 | 0.0208 | 0.736 (inactive) | -0.279 (inactive) | 0.252 (inactive) | -0.28 (inactive) | 0.212 | -0.0405 | 0.558 | -0.0543 | 0.637
CC(CCN1CCCc2nc(C)c(C)cc21)=NO[C@H](C)c1cn([C@@H]2COC[C@H]2O)nn1 | 0.395 | 0.0307 (inactive) | 0.392 (inactive) | -1.12 (inactive) | -0.181 (inactive) | 0.764 | 0.0906 | 1.47 | 2.3 | 0.979
CC(C)=NO[C@@H](C)c1cn([C@H](CO)Cc2ccccc2)nn1 | 0.0949 | -0.172 (inactive) | -0.643 (inactive) | 0.573 (inactive) | -0.537 (inactive) | 0.561 | -0.0681 | 0.818 | 0.39 | 0.469
COC(=O)[C@@H]1CC[C@H](C)[C@@H](c2ccc(C)cc2)N1C(=O)c1ccc(C=NO[C@@H](C)c2cc(-c3c(C)cc(C)cc3C)no2)cc1 | 0.153 | -1.31 (inactive) | 0.209 (inactive) | -0.0591 (inactive) | -0.187 (inactive) | 0.152 | -0.0986 | 1.62 | 0.763 | 0.707
C[C@@H]1C=CCC(=O)OC[C@H](C)C(=O)N[C@@H](Cc2ccccc2)C(=O)OC1 | 0.033 | -3.11 (inactive) | -1.23 (inactive) | 1.43 (inactive) | -0.846 (inactive) | -0.0535 | -0.0736 | 0.519 | 0.59 | 0.638
CC(C)=CCCC(C)=CCON=C1C[C@@H](O)[C@@H](O)[C@@H]2[C@@H]3C(=O)N(C4CCCCC4)C(=O)[C@@H]3CC[C@H]12 | 0.342 | -2.76 (inactive) | 0.419 (inactive) | -0.38 (inactive) | -0.306 (inactive) | 0.12 | -0.15 | 0.46 | 0.159 | 1.01
COC(=O)C1=C(C)N(Cc2ccccc2)C2=C3C(=O)OCC[C@@H]3[C@@](O)(C(=O)OC)C(=O)N2[C@@H]1c1ccccc1 | 0.226 | -0.0119 (inactive) | -0.356 (inactive) | 4.9 (inactive) | -1.1 (inactive) | 0.299 | -0.0221 | -0.154 | 0.319 | 0.404
C=CC[C@@H]1C=C[C@H](ON=C2C[C@@H](O)[C@@H](O)[C@@H]3[C@@H]4C(=O)N(CC)C(=O)[C@@H]4CC[C@@H]23)[C@@H](CO)O1 | -0.123 | -2.05 (inactive) | -1.39 (inactive) | 2.83 (inactive) | -0.247 (inactive) | -0.816 | -0.104 | 0.862 | 0.337 | 0.652
CC(C)CON=C1C[C@@H](O)[C@@H](O)[C@@H]2[C@@H]3C(=O)N(c4ccc(F)cc4F)C(=O)[C@@H]3CC[C@@H]12 | -0.0608 | -3.38 (inactive) | -0.419 (inactive) | 0.151 (inactive) | 0.391 (inactive) | 0.744 | -0.0719 | 1.29 | 0.218 | 0.583
Cc1cc(C)c(-c2cc([C@H](C)ON=C[C@@H](C)[C@H](OCc3ccccc3)C(C)C)on2)c(C)c1 | -0.18 | -0.295 (inactive) | 1.45 (inactive) | 0.0944 (inactive) | -0.549 (inactive) | 0.0366 | -0.242 | -0.477 | -0.273 | -0.16
C=CC[C@@H]1C=C[C@H](Oc2ccc(C)cc2)[C@@H](COC(=O)NCc2cccc3ccccc23)O1 | 0.243 | -2.06 (inactive) | -0.607 (inactive) | -0.527 (inactive) | -0.868 (inactive) | -0.142 | -0.156 | -0.0815 | -0.0604 | 0.701
CC(=O)OC[C@H]1O[C@@H](ON=C2[C@H]3CCn4c(=O)n(-c5ccccc5)c(=O)n4[C@H]3[C@H](O)[C@@H]3O[C@H]23)[C@H](OC(C)=O)[C@@H](OC(C)=O)[C@@H]1OC(C)=O | 0.196 | 1.03 (inactive) | 1.56 (inactive) | -0.403 (inactive) | 0.265 (inactive) | 0.324 | 0.0282 | 0.0264 | 0.422 | 1.23
CCOC(=O)[C@H](Cc1ccccc1)NC(=O)CCC1CC(OC(=O)NCc2ccc3c(c2)OCO3)CC2(CCCC(COC(=O)NCCOc3ccccc3)O2)O1 (stereo not given in full) | 0.0544 | -0.464 (inactive) | -1.09 (inactive) | -0.793 (inactive) | -0.361 (inactive) | 0.411 | -0.177 | 0.662 | 0.184 | 1.6

Reference: PubChem BioAssay
